# The panel holds about 83,000 compounds, 20% with a hit somewhere; the sample as a whole holds those more often.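 Assay: single dose, 48 h. Readout: percent growth (0 = no net growth; negative = cell death). Active: <10.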 Values without a mark were called inactive. Calls of active or inactive are those of the source.
# Tests used:
# Assay in all cases: NCI-60 one-dose screen, 48 h (100 = growth as untreated, 0 = no growth, -100 = all killed)
# HCT-15 colon = conditions: 10 µM unless noted
# HT29 colon = conditions: 10 µM unless noted
# SNB-75 CNS = conditions: 10 µM unless noted
# SNB-19 CNS = conditions: 10 µM unless noted
# U251 CNS = conditions: 10 µM unless noted
# PC-3 prostate = conditions: 10 µM unless noted
# SK-MEL-5 melanoma = conditions: 10 µM unless noted
# UACC-62 melanoma = conditions: 10 µM unless noted
# LOX IMVI melanoma = conditions: 10 µM
# SK-MEL-28 melanoma = conditions: 10 µM unless noted
# SK-MEL-2 melanoma = conditions: 10 µM unless noted
# EKVX NSCLC = conditions: 10 µM unless noted
# SN12C renal = conditions: 10 µM unless noted
# UO-31 renal = conditions: 10 µM unless noted
# TK-10 renal = conditions: 10 µM unless noted
# ACHN renal = conditions: 10 µM unless noted
# CAKI-1 renal = conditions: 10 µM unless noted
# A498 renal = conditions: 10 µM unless noted
# MOLT-4 leukemia = conditions: 10 µM unless noted
# CCRF-CEM leukemia = conditions: 10 µM unless noted
Compound,growth (HCT-15 colon) [%],growth (HT29 colon) [%],growth (SNB-75 CNS) [%],growth (SNB-19 CNS) [%],growth (U251 CNS) [%],growth (PC-3 prostate) [%],growth (SK-MEL-5 melanoma),growth (UACC-62 melanoma) [%],growth (LOX IMVI melanoma) [%],growth (SK-MEL-28 melanoma) [%],growth (SK-MEL-2 melanoma),growth (EKVX NSCLC) [%],growth (SN12C renal) [%],growth (UO-31 renal),growth (TK-10 renal) [%],growth (ACHN renal) [%],growth (CAKI-1 renal) [%],growth (A498 renal) [%],growth (MOLT-4 leukemia) [%],growth (CCRF-CEM leukemia) [%]
CC1CC(C)S(=O)(=O)C1 (configuration not stated),103,99.9,94.6,108,88.5,104,101%,92.9,103,111,112%,108,108,101%,103,103,106,122,91.3,
COc1ccc(Br)c2c1C(=O)CC2,110,106,99.6,108,107,96.6,109%,90.4,104,135,96%,106,91.8,85.4%,147,114,110,169,142,93.1
S=c1nc2[nH]c3ccccc3c2n[nH]1,97.3,98.6,103,83.3,105,82.3,90.1%,87.1,89.6,91.7,5.51% (active),66.4,92.2,88.6%,122,97.2,88.9,95.7,104,91.3
CCC(=O)Oc1c(C)cc(O)c2ccccc12,91.1,106,86.4,108,87.7,59,82%,67.3,75,119,90.4%,97,93.3,51.8%,132,77.5,95.1,101,64,
O=C(O)C1CCCN1C(=O)OCc1ccccc1 (configuration not stated),108,97.6,81.6,104,108,108,104%,109,88.4,105,94.7%,117,103,80.9%,106,109,94.6,108,96.2,112
C=CC(=O)OC1CCC(C(C)(C)CC)CC1 (configuration not stated),98.2,112,95.4,109,116,104,104%,109,101,110,108%,117,103,83.9%,101,110,115,87.2,107,106
COC1=C(OC)C(=O)C(SC/C=C(\C)CCCC(C)CCCC(C)CCCC(C)C)=CC1=O (configuration not stated),17.2,56.2,27.8,24.6,15.4,10.8,-67.3% (active),26.7,17.2,40.8,-11.3% (active),27.6,15.4,-3.97% (active),56,20.6,102,16.8,10.4,
Cc1cc(Cc2ccccc2)c(O)c(Cc2ccccc2)c1,89.8,104,75.5,102,86.5,88.3,98.6%,71.4,80.7,106,111%,112,79.7,64.6%,98.8,92.9,80.5,98.6,64.6,98.2
